# Only some compounds are listed: those with a hit (about 12% of all), similar ones and a draw of the others.
# WT yeast gro inh: growth inhibition of WT yeast, mitochondrial fusion screen; mitochondrial fusion phenotypic screen, WT strain; inhibition, % at 10 µM; 2.1% of 190,000 active; in the data active = inhibition above about 58%; tested in S. cerevisiae
# Lmaj promast: Leishmania major promastigote growth inhibition. Leishmania major promastigotes, resazurin fluorescence viability. inhibition, % at 10 µM. 9% of 200,000 active. AID 1063; in the data active = inhibition above about 50%;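 also: promastigotes grown with compound for 44 hours at 28 °C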
# CHOP inh: CHOP inhibition in unfolded protein response. AID 2732. inhibition, % at 10 µM. 3.8% of 220,000 active. CHO-K1 CHOP-promoter luciferase, tunicamycin-induced, 15-18 h;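 active = compounds that reduced the stress-induced luciferase reporter signal by more than about 70% of percent inhibition, limit read from the data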
# Arbovirus inh: blocks arbovirus infection; arbovirus infection cell-based antiviral screen; inhibition, % at 10 µM; 0.37% of 200,000 active; AID 1251; in the data active = inhibition above about 30%
# Numbers stand for hits; n = inactive; x = no result given.
SMILES,WT yeast gro inh,Lmaj promast,CHOP inh,Arbovirus inh
CCOC(=O)C(C)(C)NS(=O)(=O)c1ccc(Cl)c([N+](=O)[O-])c1,n,n,n,n
O=C(CN(c1ccc(Cl)c(C(F)(F)F)c1)S(=O)(=O)c1ccccc1)N/N=C/c1cccc2c1OCCO2,n,n,73,n
Cc1ccccc1NC(=O)CSc1nc(N2CCCCC2)nc(N2CCCCC2)n1,n,n,n,n
CCN(CC)Cc1cc(NC2=NS(=O)(=O)c3ccccc32)ccc1OC(=O)c1ccccc1,n,98,n,n
COc1cccc2sc(Nc3nnc(-c4cccs4)o3)nc12,n,95.6,x,n
O=C(Nc1ccccn1)c1sc2cccc(F)c2c1Cl,n,n,78,n
COc1cc(NC(=O)COC(=O)/C=C/c2ccccc2Cl)cc(OC)c1,n,n,n,n
CC(C)OC(=O)CC(=O)CSc1nc2c(c(-c3cccs3)c1C#N)CCC2,n,n,n,n
COC(=O)C(CC(C)C)Oc1ccc2c(C)cc(=O)oc2c1 (centres undefined),n,85,n,n
CCCCCc1nc2c(C#N)c(-c3ccc(Cl)cc3)ccn2n1,n,n,92,n
CN(Cc1ccccc1NCC(=O)Nc1ccccc1C#N)C1CCCCC1,n,n,n,n
CCC(NS(=O)(=O)c1c(C)[nH]c(=O)[nH]c1=O)C12CC3CC(CC(C3)C1)C2 (centres undefined),63.8,n,n,n
COc1cc(C(=O)NCCOc2cc(C)cc(C)c2)c(Br)c(OC)c1OC,n,n,n,n
Cc1cc(C)cc(NC(=S)N2CCN(c3ccc(F)cc3)CC2)c1,n,n,n,n
O=C1CCC(=O)N1CCSC(=S)N1CCSCC1,x,x,n,x
CC1CCc2nc(N)c(C#N)c(-c3cccn3C)c2C1 (centres undefined),n,n,71,n
CCc1ccc(OC)c(-c2csc(N)n2)c1,58,n,n,n
COC(=O)c1ccccc1NC(=S)N(Cc1ccc2c(c1)OCO2)Cc1cc2cccc(C)c2[nH]c1=O,n,67,n,n
Cc1cccc(NC(=O)CSc2nnnn2-c2ccc3c(c2)OCCO3)n1,n,n,n,n
O=C1c2ccccc2C(=O)N1CC(=O)N1c2ccccc2Sc2ccc(C(F)(F)F)cc21,n,n,n,n
S=c1[nH]nc(-c2ccncc2)n1/N=C/C=C/c1ccccc1,x,x,n,x
CC(C)C[C@@H]1NC(=O)[C@H](C(C)C)NC(=O)c2cc([N+](=O)[O-])cc(I)c2OCC[C@@H](C(N)=O)NC1=O,n,n,n,n
CCC(=O)C1=C(O)C(c2cccc(Oc3ccccc3)c2)CCC1=O (centres undefined),63.2,n,n,n
CCOC(=O)c1c(NC(=O)CSc2nnc3c(n2)[nH]c2ccccc23)sc2c1CCN(C)C2,x,100,x,x
Cc1[nH]c2ccccc2c1C(=O)CN1C(=O)NC2(CC(C)CC(C)(C)C2)C1=O (centres undefined),n,90,n,n
SMILES,WT yeast gro inh,Lmaj promast,CHOP inh,Arbovirus inh
CN(Cc1ccccc1)c1ccc(S(=O)(=O)N2CCOCC2)cn1,n,n,n,n
CCCNCC(O)COc1ccccc1C(=O)CCc1ccccc1 (centres undefined),n,n,n,n
O=C(NC(c1ccccc1)c1ccccc1)c1ccc(Br)o1,n,n,n,n
O=C(CCCn1c(=S)[nH]c2cc3c(cc2c1=O)OCO3)N1CCN(c2ccc(Cl)cc2)CC1,n,56,n,n
CCn1c(C)cc(/C=C2\NC(=O)N(CC(=O)Nc3cccc(C)c3)C2=O)c1C,n,n,81,n
CN1CCN(c2ccccc2NC(=O)c2cccc(OCc3ccccc3)c2)CC1,n,n,78.5,n
CCCCCOC(=O)Nc1nnc(CCCCC)s1,n,n,95,n
S=c1[nH]nc(-c2ccncc2)n1/N=C/C(Cl)=C\c1ccccc1,n,53,76,n
Clc1ccc(-c2nnc(-c3ccccc3)nc2-c2c[nH]c3ccccc23)cc1,n,n,85,n
C=CCN(CC=C)C(=O)c1ccc(OC2CCN(Cc3ccccn3)CC2)cc1,n,59,n,n
CCC(C)C(NC(N)=O)C(=O)Nc1ccc(C)c(Cl)c1 (centres undefined),n,58,n,n
CN(Cc1ccccc1F)c1ccc(S(=O)(=O)N2CCCC2)cn1,n,98.2,n,n
COc1cc(NS(=O)(=O)c2ccc(NC(=S)NC(=O)c3cccs3)cc2)nc(OC)n1,n,n,n,n
COc1ccc(NC(C)C(=O)Nc2ccc(C(C)(C)C)cc2)cc1Cl (centres undefined),n,50,n,n
Cc1[nH]c2ccccc2c1-c1nc(-c2ccc(Cl)cc2)nnc1-c1ccccc1,n,n,76,n
Cc1ccc(S(=O)(=O)N(C)c2ccc(OCC(=O)Nc3nc(-c4ccccc4)cs3)cc2)cc1,n,89.3,n,n
c1coc(-c2nn3c(-c4ccco4)nnc3s2)c1,n,n,n,n
Cn1c(CN2CCCCC2)nc2cc(NS(=O)(=O)c3ccc(Cl)cc3)ccc21,n,66,n,n
O=C(CCC(=O)OCC(=O)c1ccc(Br)cc1)Nc1ccc(Br)c2cccnc12,x,n,n,n
CC(C)(C)C(=O)NC(=S)Nc1sc2c(c1C#N)CCCCC2,n,n,n,n
CC(NC(=O)Cc1cccc(C(F)(F)F)c1)c1ccc(F)cc1 (centres undefined),n,n,n,n
COc1ccc(CCNC(=O)C(NS(=O)(=O)c2ccc3c(c2)CCN3C(C)=O)C(C)C)cc1OC (centres undefined),n,n,n,n
COc1ccc(-c2nc(-c3ccc(O)cc3O)cs2)cc1OC,n,n,85,n
CCN(c1ccccc1)S(=O)(=O)c1ccc(Oc2ccc(-n3ccnc3)cc2)nc1,n,76.0,n,n
Cc1sc(NC(=O)CSc2nc(O)cc(=O)[nH]2)nc1-c1ccccc1,n,n,n,n
SMILES,WT yeast gro inh,Lmaj promast,CHOP inh,Arbovirus inh
CCC(C)NCC(=O)Nc1ccc(-c2nc3cc(NC(=O)CNC(C)CC)ccc3o2)cc1 (centres undefined),n,99,n,n
CCOc1ccc(N2CCc3c(C)nc(SC)nc32)cc1,n,n,96,n
CCCOc1ccc(C(C(=O)OCCN(CC)CC)c2ccccc2)cc1 (centres undefined),n,98.6,n,n
Cn1c(SCC(=O)NCCc2ccccc2)nc2c([nH]c3ccccc32)c1=O,n,93,n,n
Nn1c(Cc2cccc3ccccc23)nnc1SCc1c(F)cccc1Cl,n,n,n,n
COc1ccc(S(=O)(=O)Nc2ccccc2OC)cc1NC(=O)c1cc2ccccc2oc1=O,n,n,n,n
C=CCc1c(C)nc(C)nc1N/N=C/c1ccc([N+](=O)[O-])cc1,n,n,n,n
O=C(NC1CCN(C(=O)Nc2ccccc2Cl)CC1)c1ccccc1,n,n,n,n
COc1ccc(-n2c(C)cc(C(=O)CN3CCC(C)CC3)c2C)cc1,n,92,n,n
Cc1ccnc(N/C=C(/NC(=O)c2ccccc2)C(=O)N/N=C\c2ccc(Cl)cc2)n1,x,x,n,x
CCc1cc2c(SCC(=O)Nc3cc(C)on3)ncnc2s1,n,n,n,n
O=C(CSc1nc2nn(-c3ccccc3)c(=O)c-2c2n1CCCCC2)NCCc1ccccc1,n,n,n,32
NC(=O)N/N=C/c1c(F)cccc1F,n,n,n,n
Cc1cccc(C)c1-n1nnnc1C(C)(C)N1CCN(N=O)CC1,x,x,n,x
CC(=O)NC(Cc1c[nH]c2ccccc12)C(=O)OCC(=O)N1CCCCCC1 (centres undefined),n,n,n,n
CCn1nnnc1SCC(=O)Nc1cccc(NC(C)=O)c1,n,n,n,n
O=C1c2cccc3c(O)ccc(c23)C(=O)N1Cc1ccccc1,n,n,n,n

# High-throughput results deposited in PubChem by several laboratories.
